From PubChem BioAssay come the findings set out here.

Activity calls are given as the source filed them.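 The calls were made as follows, unless noted: active = NADPH fluorescence slope more negative than the mean of all samples by about 3 SD, 99.7% confidence; inactive = the rest.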

Sequence of Voltage-gated potassium channel subunit beta-2 (Rattus norvegicus) (P62483 whole entry, looked up): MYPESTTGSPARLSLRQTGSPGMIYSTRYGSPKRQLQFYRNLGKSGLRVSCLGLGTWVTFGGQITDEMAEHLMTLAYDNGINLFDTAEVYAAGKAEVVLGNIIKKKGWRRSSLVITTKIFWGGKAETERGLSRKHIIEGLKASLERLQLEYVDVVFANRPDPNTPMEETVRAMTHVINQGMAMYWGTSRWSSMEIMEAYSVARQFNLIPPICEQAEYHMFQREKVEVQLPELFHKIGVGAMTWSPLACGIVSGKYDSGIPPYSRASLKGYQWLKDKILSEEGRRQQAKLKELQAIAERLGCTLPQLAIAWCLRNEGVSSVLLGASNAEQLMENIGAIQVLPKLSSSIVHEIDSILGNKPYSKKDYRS

The first assay has as its target Voltage-gated potassium channel subunit beta-2 (Rattus norvegicus) (UniProt P62483). Kind of assay: KvBeta positive modulators, primary screen, biochemical, NADPH fluorescence (AID 623).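 Also: fluorescence intensity change per second fitted from 20 to 320 s.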 Particulars: Recombinant KvBeta, NADPH fluorescence decrease slope, 10 min; at 10 µM; active compounds read low.
Turning to `CCOC(=O)Cn1ncc(-c2ccccc2)c1N`, the NADPH fluorescence slope was 2.4e-05 (inactive).
As to `O=C(NCC(c1cccnc1)N1CCN(c2ccc(F)cc2)CC1)OCc1ccccc1` (stereo not given), the NADPH fluorescence slope was 7e-06 (inactive).
Same read-out and setting: the figure for `O=C(c1ccc(Cl)cc1)N1CCCOC1` is -4.9e-05 (inactive); for `Cc1ccc(S(=O)(=O)C2(C(=O)Nc3cccnc3)CC2)cc1` it is -2.5e-05 (inactive).
Take `Cc1[nH]nc(N=CC2=C(O)CC(C)(C)CC2=O)c1-c1ccc(Cl)cc1`: the NADPH fluorescence slope is 1.2e-05 (inactive).
Same read-out and setting: the figure for `CC(C)(C)c1ccc2c(c1)OCC(C(=O)O)O2` (stereo not given) is 5.5e-05 (inactive).
The same measure, in the same setting: the figure for `Cn1c(=O)[nH]c(=O)c2c1nc(NCCCn1ccnc1)n2Cc1ccccc1` is -3.4e-05 (inactive).
In the case of `CCOC(=O)C(NC(=O)CC)(Nc1ccc(S(=O)(=O)Nc2onc(C)c2C)cc1)C(F)(F)F` (stereo not given), the NADPH fluorescence slope was -1.1e-05 (inactive).
Same read-out and setting: the figure for `CCOc1ccc(S(=O)(=O)Nc2ccc(Cl)cn2)c(C)c1C` is -3e-05 (inactive); for `O=C(OCC#CCSc1nnc(-c2ccncc2)o1)c1cccs1` it is -2e-05 (inactive); for `O=P(O)(O)C(O)C(F)(F)C(F)(F)C(F)(F)C(F)F` (stereo not given) it is -2e-06 (inactive).
On the same count and under the same terms, the figure for `COc1ccc(-c2nnc(SCC(=O)Nc3cc(C)on3)n2C)cc1OC` is -1.3e-05 (inactive).
The same measure, in the same setting: the figure for `Cc1c(C#N)c(N)c(C(=O)c2ccccc2)n1Cc1ccccc1` is -1.4e-05 (inactive).
With `CCC(C)NCC(O)COCc1ccc(Cl)cc1` (stereo not given), the NADPH fluorescence slope was -5.9e-06 (inactive).
As for `CC(=O)N1CCc2cc(S(=O)(=O)CCC(=O)Nc3cccc(F)c3)ccc21`, the NADPH fluorescence slope is -4e-05 (inactive).
On the same count and under the same terms, the figure for `O=c1c2[nH]c3cccc(Cl)c3c2ncn1CCN1CCCCC1` is -2.5e-05 (inactive); for `O=C(Nc1cccc2ccccc12)c1ccc(Br)o1` it is -1.5e-05 (inactive).
The same measure, in the same setting: the figure for `CN(C)S(=O)(=O)c1ccc(C(=O)N2CCCC2c2nc3ccccc3s2)cc1` (stereo not given) is 1.6e-05 (inactive); for `CSc1ccccc1NC(=O)C1CCCO1` (stereo not given) it is 0.000108 (inactive); for `C=CCn1c(=O)c2ccccc2n2c(SC(C)C(=O)Nc3nc(-c4ccccc4)cs3)nnc12` (stereo not given) it is -2.2e-05 (inactive).
On the same count and under the same terms, the figure for `CC1Cc2ccccc2N1C(=O)CSc1nc2ccccc2n1CC(=O)N1CCOCC1` (stereo not given) is -0.000178 (inactive); for `COc1ccccc1C(=O)NC(C)C(c1cccs1)N1CCN(C)CC1` (stereo not given) it is 1.2e-06 (inactive); for `CCn1cc(C(=O)NCCCOC)c(=O)c2cc(S(=O)(=O)N(C)C)ccc21` it is 3.3e-05 (inactive).
Consider `Cc1cc(N2C(=O)C(O)=C(C(=O)c3ccc(C)o3)C2c2cccs2)no1` (stereo not given), for which the NADPH fluorescence slope is -1.8e-05 (inactive).
Consider `Cc1ccc(CNC(=O)C2CC(=O)OC23CCCC3)c(C)c1` (stereo not given), for which the NADPH fluorescence slope is 4.6e-07 (inactive).
On the same count and under the same terms, the figure for `CCSc1nc2ccccc2n1CCC(=O)O` is -0.000157 (inactive); for `COc1ccc(-c2nc(CS(=O)CC(=O)N3CCCC3)c(C)o2)cc1` (stereo not given) it is -3.2e-05 (inactive).
For `COc1ccc2c(c1)CCc1cc(C(=O)N3CCN(c4ccc(N5CCOCC5)nn4)CC3)sc1-2`, the NADPH fluorescence slope was -1.1e-05 (inactive).
Still for that read-out and setting: the figure for `COC(=O)c1ccc(Oc2nc(NC(C)C)nc(N(C)C)n2)cc1` is 2.5e-05 (inactive); for `COc1ccc(N(CC(=O)N2CCCCC2)S(=O)(=O)c2ccccc2)c(OC)c1` it is -7.4e-06 (inactive); for `O=c1cc(CSc2nnnn2-c2ccccc2)nc2scc(-c3ccccc3)n12` it is -1.1e-05 (inactive).
Same read-out and setting: the figure for `O=C1CCCc2c1nn(-c1ccccc1)[n+]2[O-]` is -2.2e-05 (inactive).
The same measure, in the same setting: the figure for `Nc1nc(Nc2ccc(Cl)cc2Cl)nc(C(F)(F)F)n1` is -1.8e-06 (inactive).
`Cn1c(=O)c2c(nc(NCc3ccco3)n2C/C=C/c2ccccc2)n(C)c1=O`: the NADPH fluorescence slope was 3.3e-05 (inactive).
Same read-out and setting: the figure for `Cn1c(=O)[nH]c(=O)c2c1nc(N1CCc3ccccc3C1)n2CCSc1nc2ccccc2s1` is -4.2e-05 (inactive); for `COC(=O)c1oc2ccc(Br)cc2c1NC(C)=O` it is -3.5e-05 (inactive).
Same read-out and setting: the figure for `COc1cc(NC(=O)CC(C)C)ccc1NC(=O)c1ccco1` is 1e-05 (inactive); for `CCOC(=O)N1CCC(NC(=O)C2CCC(Cn3c(=O)[nH]c4ccccc4c3=O)CC2)CC1` (stereo not given) it is 3.1e-05 (inactive).
Regarding `Cc1cc(C(F)F)n2nc(C(=O)Nc3ccc(S(=O)(=O)N4CCCCCC4)cc3)nc2n1`, the NADPH fluorescence slope is 2.4e-05 (inactive).
As to `O=C(NCCN1CCOCC1)C1CCC(=O)N1Cc1ccccc1Cl` (stereo not given), the NADPH fluorescence slope is 2e-07 (inactive).

Another assay deals with Alpha-2C adrenergic receptor (Homo sapiens) (UniProt P18825). Kind of assay: modulators of alpha2C/GIRK thallium flux, primary screen, cell-based, HEK293 alpha2C/GIRK1/2 (AID 624;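 active = fluorescence slope after compound addition differing from the mean of all screened samples at 99.7% confidence, in either direction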;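 also: slope of fluorescence ratio to pre-addition baseline per second over 15 to 24 s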). Particulars: thallium flux BTC fluorescence, at 10 µM, actives lie on both sides.
Sequence of Alpha-2C adrenergic receptor (Homo sapiens) (P18825 whole entry, looked up): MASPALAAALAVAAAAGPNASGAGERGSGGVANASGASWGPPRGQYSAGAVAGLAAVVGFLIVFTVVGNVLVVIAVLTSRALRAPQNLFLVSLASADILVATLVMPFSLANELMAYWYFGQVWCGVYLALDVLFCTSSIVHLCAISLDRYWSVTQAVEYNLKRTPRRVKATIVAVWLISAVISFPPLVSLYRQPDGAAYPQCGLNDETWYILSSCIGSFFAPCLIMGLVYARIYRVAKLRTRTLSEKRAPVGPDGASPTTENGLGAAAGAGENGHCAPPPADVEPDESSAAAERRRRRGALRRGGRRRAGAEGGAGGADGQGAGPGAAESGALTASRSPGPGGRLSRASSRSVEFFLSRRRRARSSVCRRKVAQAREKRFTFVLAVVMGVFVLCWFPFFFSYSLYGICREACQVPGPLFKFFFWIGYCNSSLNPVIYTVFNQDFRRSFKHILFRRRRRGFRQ
Turning to `CCOC(=O)Cn1ncc(-c2ccccc2)c1N`, the slope was 0.0046 (inactive).
On the same count and under the same terms, the figure for `O=C(NCC(c1cccnc1)N1CCN(c2ccc(F)cc2)CC1)OCc1ccccc1` (stereo not given) is 0.00599 (inactive); for `O=C(c1ccc(Cl)cc1)N1CCCOC1` it is 0.00521 (inactive); for `Cc1ccc(S(=O)(=O)C2(C(=O)Nc3cccnc3)CC2)cc1` it is 0.00528 (inactive).
Still for that read-out and setting: the figure for `Cc1[nH]nc(N=CC2=C(O)CC(C)(C)CC2=O)c1-c1ccc(Cl)cc1` is 0.00588 (inactive); for `CC(C)(C)c1ccc2c(c1)OCC(C(=O)O)O2` (stereo not given) it is 0.00589 (inactive); for `Cn1c(=O)[nH]c(=O)c2c1nc(NCCCn1ccnc1)n2Cc1ccccc1` it is 0.00342 (inactive).
Still for that read-out and setting: the figure for `CCOC(=O)C(NC(=O)CC)(Nc1ccc(S(=O)(=O)Nc2onc(C)c2C)cc1)C(F)(F)F` (stereo not given) is 0.00634 (inactive); for `CCOc1ccc(S(=O)(=O)Nc2ccc(Cl)cn2)c(C)c1C` it is 0.00637 (inactive); for `O=C(OCC#CCSc1nnc(-c2ccncc2)o1)c1cccs1` it is 0.00642 (inactive).
Turning to `O=P(O)(O)C(O)C(F)(F)C(F)(F)C(F)(F)C(F)F` (stereo not given), the slope is 0.0027 (inactive).
Same read-out and setting: the figure for `COc1ccc(-c2nnc(SCC(=O)Nc3cc(C)on3)n2C)cc1OC` is 0.00613 (inactive); for `Cc1c(C#N)c(N)c(C(=O)c2ccccc2)n1Cc1ccccc1` it is 0.0107 (inactive).
Still for that read-out and setting: the figure for `CCC(C)NCC(O)COCc1ccc(Cl)cc1` (stereo not given) is 0.00563 (inactive); for `CC(=O)N1CCc2cc(S(=O)(=O)CCC(=O)Nc3cccc(F)c3)ccc21` it is 0.00334 (inactive).
Same read-out and setting: the figure for `O=c1c2[nH]c3cccc(Cl)c3c2ncn1CCN1CCCCC1` is 0.00476 (inactive); for `O=C(Nc1cccc2ccccc12)c1ccc(Br)o1` it is 0.00359 (inactive); for `CN(C)S(=O)(=O)c1ccc(C(=O)N2CCCC2c2nc3ccccc3s2)cc1` (stereo not given) it is 0.0053 (inactive).
Take `CSc1ccccc1NC(=O)C1CCCO1` (stereo not given): the slope was 0.00731 (inactive).
Same read-out and setting: the figure for `C=CCn1c(=O)c2ccccc2n2c(SC(C)C(=O)Nc3nc(-c4ccccc4)cs3)nnc12` (stereo not given) is 0.00616 (inactive); for `CC1Cc2ccccc2N1C(=O)CSc1nc2ccccc2n1CC(=O)N1CCOCC1` (stereo not given) it is 0.00303 (inactive); for `COc1ccccc1C(=O)NC(C)C(c1cccs1)N1CCN(C)CC1` (stereo not given) it is 0.00389 (inactive).
On the same count and under the same terms, the figure for `CCn1cc(C(=O)NCCCOC)c(=O)c2cc(S(=O)(=O)N(C)C)ccc21` is 0.00533 (inactive).
Consider `Cc1cc(N2C(=O)C(O)=C(C(=O)c3ccc(C)o3)C2c2cccs2)no1` (stereo not given), for which the slope was 0.00606 (inactive).
On the same count and under the same terms, the figure for `Cc1ccc(CNC(=O)C2CC(=O)OC23CCCC3)c(C)c1` (stereo not given) is 0.00501 (inactive); for `CCSc1nc2ccccc2n1CCC(=O)O` it is 0.00453 (inactive); for `COc1ccc(-c2nc(CS(=O)CC(=O)N3CCCC3)c(C)o2)cc1` (stereo not given) it is 0.006 (inactive).
Same read-out and setting: the figure for `COc1ccc2c(c1)CCc1cc(C(=O)N3CCN(c4ccc(N5CCOCC5)nn4)CC3)sc1-2` is 0.00712 (inactive).
On the same count and under the same terms, the figure for `COC(=O)c1ccc(Oc2nc(NC(C)C)nc(N(C)C)n2)cc1` is 0.00595 (inactive); for `COc1ccc(N(CC(=O)N2CCCCC2)S(=O)(=O)c2ccccc2)c(OC)c1` it is 0.00613 (inactive).
On to `O=c1cc(CSc2nnnn2-c2ccccc2)nc2scc(-c3ccccc3)n12`, for which the slope is 0.004 (inactive).
As to `O=C1CCCc2c1nn(-c1ccccc1)[n+]2[O-]`, the slope was 0.00571 (inactive).
Same read-out and setting: the figure for `Nc1nc(Nc2ccc(Cl)cc2Cl)nc(C(F)(F)F)n1` is 0.00538 (inactive); for `Cn1c(=O)c2c(nc(NCc3ccco3)n2C/C=C/c2ccccc2)n(C)c1=O` it is 0.00629 (inactive); for `Cn1c(=O)[nH]c(=O)c2c1nc(N1CCc3ccccc3C1)n2CCSc1nc2ccccc2s1` it is 0.00385 (inactive).
Consider `COC(=O)c1oc2ccc(Br)cc2c1NC(C)=O`, for which the slope is 0.00664 (inactive).
The same measure, in the same setting: the figure for `COc1cc(NC(=O)CC(C)C)ccc1NC(=O)c1ccco1` is 0.00539 (inactive); for `CCOC(=O)N1CCC(NC(=O)C2CCC(Cn3c(=O)[nH]c4ccccc4c3=O)CC2)CC1` (stereo not given) it is 0.00617 (inactive); for `Cc1cc(C(F)F)n2nc(C(=O)Nc3ccc(S(=O)(=O)N4CCCCCC4)cc3)nc2n1` it is 0.00419 (inactive).
Still for that read-out and setting: the figure for `O=C(NCCN1CCOCC1)C1CCC(=O)N1Cc1ccccc1Cl` (stereo not given) is 0.00614 (inactive).
